Test results as given in paper PMC4336329 (PLoS ONE, 2015).
Among all 310,000 compounds or so, about 14,000 (4.5%) showed an effect of 50% or more. The effect is printed as a negative number. Only a selection was taken, and strong results are over-represented in it overall.

Molecular target: human ether-à-go-go-related gene (hERG) potassium channel (human, UniProt Q12809)
Test: primary screen, population patch clamp on CHO cells stably expressing hERG; higher = less effect of the substance
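Further: peak tail current of the secondary pulse compared with the same well before compound.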

Chain of human ether-à-go-go-related gene (hERG) potassium channel (Q12809 whole entry, looked up): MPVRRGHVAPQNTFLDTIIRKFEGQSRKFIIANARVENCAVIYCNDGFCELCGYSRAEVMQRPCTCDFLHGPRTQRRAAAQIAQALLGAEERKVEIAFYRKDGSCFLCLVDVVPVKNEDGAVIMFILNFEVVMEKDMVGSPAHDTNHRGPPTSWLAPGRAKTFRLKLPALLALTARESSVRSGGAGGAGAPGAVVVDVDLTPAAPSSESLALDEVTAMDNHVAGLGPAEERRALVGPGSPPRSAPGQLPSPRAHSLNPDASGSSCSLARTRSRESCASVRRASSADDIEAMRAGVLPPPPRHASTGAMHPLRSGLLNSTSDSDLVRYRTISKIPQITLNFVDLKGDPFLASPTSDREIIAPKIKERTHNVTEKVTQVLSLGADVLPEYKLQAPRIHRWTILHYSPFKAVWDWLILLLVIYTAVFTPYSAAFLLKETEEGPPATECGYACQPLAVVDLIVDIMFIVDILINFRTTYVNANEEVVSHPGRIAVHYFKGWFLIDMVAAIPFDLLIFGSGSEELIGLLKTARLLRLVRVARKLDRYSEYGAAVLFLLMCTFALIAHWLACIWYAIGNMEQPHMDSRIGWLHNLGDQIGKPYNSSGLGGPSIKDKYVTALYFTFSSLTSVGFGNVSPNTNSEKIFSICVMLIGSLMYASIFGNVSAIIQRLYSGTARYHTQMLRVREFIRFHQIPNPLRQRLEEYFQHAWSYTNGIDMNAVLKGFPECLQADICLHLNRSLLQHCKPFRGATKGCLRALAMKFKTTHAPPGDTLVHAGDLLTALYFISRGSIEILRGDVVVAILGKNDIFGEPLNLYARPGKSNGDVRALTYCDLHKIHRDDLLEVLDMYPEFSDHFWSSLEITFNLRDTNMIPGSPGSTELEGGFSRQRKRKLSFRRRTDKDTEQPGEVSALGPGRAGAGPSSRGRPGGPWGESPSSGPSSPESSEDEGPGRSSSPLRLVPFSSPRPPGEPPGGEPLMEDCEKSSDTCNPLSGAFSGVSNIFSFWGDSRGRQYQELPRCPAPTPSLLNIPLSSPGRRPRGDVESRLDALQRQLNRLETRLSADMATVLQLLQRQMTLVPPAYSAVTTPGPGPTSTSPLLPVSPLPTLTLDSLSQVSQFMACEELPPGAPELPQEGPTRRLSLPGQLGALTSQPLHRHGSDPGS

Row | Compound | hERG current change (%, negative = inhibition) at 10uM
1 | C/C(N)=C(/C#N)C(=O)CSc1nc2ccccc2c(=O)n1CCCOC(C)C | -21.2%
2 | Cc1[nH]c2ccc(Cl)cc2c(=O)c1CN1CCCC1 | 1.86%
3 | CCOc1ccc(OCC)c(NC(=O)CN2CCN(CC)CC2)c1.Cl | -43.3%
4 | CC1(C)CC(C(=O)NCCC(c2ccccc2)c2ccco2)CCO1 (stereo not shown) | -9.31%
5 | CC1CN(c2ccc([N+](=O)[O-])c3cccnc23)CC(C)N1 (stereo not shown) | -33.4%
6 | OC(CN1CCN(c2ccc(C(F)(F)F)cn2)CC1)c1ccccc1 (stereo not shown) | -26.5%
7 | COc1ccc(Cl)cc1Nc1nc(N)c2ccccc2n1.Cl | 20.4%
8 | C=CCNC(=O)C1CC(=O)N(c2ccc(OCC(=O)Nc3ccc(OC)cc3)cc2)C1 (stereo not shown) | -3.5%
9 | CN(CCc1ccccc1)C1CCCN(S(=O)(=O)N(C)C)C1 (stereo not shown) | -15.7%
10 | O=C(NC1CC(=O)N(c2ccc(F)cc2)C1)N1CCN(C(=O)c2ccco2)CC1 (stereo not shown) | -63%
11 | CCC(CC)C(=O)Nc1ccc([N+](=O)[O-])cn1 | 10.8%
12 | COc1cccc2c(=O)cc(C)n(CC(=O)Nc3cccc(C)c3)c12 | -59.4%
13 | CC(C)N(C(=O)COC(=O)CNC(=O)c1ccc(Br)cc1)c1ccccc1 | -15.5%
14 | COc1ccc(C(CNC(=O)c2oc3c(Cl)cccc3c2C)N2CCCC2)cc1 (stereo not shown) | -50.9%
15 | Cc1c(C(=O)O)sc2c1c(=O)n(Cc1ccccc1)c(=O)n2C | 23.2%
16 | O=c1[nH]c(CN2CCN(C/C=C/c3ccccc3)CC2)nc2cc(Cl)ccc12 | -106%
17 | Cc1ccc(C(=O)NCCN2CCOCC2)cc1Cl | -17.7%
18 | COc1ccc(C(c2nnnn2Cc2ccccc2)N2CCN(c3nc4ccccc4s3)CC2)cc1OC.Cl (stereo not shown) | -58.4%
19 | CSc1ccc(NC(=O)NCCN2CCc3ccccc3C2)cc1 | -43.6%
20 | CCNCCNc1ccc([N+](=O)[O-])c2cccnc12 | -22.8%
21 | CN(C)C1=NC[C@H](Cc2ccccc2)N1CCCCc1ccccc1 | -71%
22 | N=c1c(S(=O)(=O)c2ccccc2)cc2c(=O)n3ccccc3nc2n1C1CCCC1 | 1.62%
23 | Cc1cc(N2C(=O)C(O)=C(C(=O)c3cccs3)C2c2cccc(Br)c2)no1 (stereo not shown) | 6.05%
24 | COC(=O)c1cc2occc2n1Cc1ccc(Cl)cc1 | 9.68%
25 | CS(=O)(=O)Nc1cccc(C2=NN(C(=O)c3cccc(F)c3)C(c3cccs3)C2)c1 (stereo not shown) | 3.75%

Row | Compound | hERG current change (%, negative = inhibition) at 10uM
26 | COC(=O)c1c(C(=O)OC)c(-c2ccc(F)cc2)n2c1CS(=O)C2 (stereo not shown) | 26.7%
27 | COc1ccc(-c2c(C)n([O-])c3c([n+]2=O)CCCC3)c(OC)c1 | 6.26%
28 | CC(=O)Nc1ccc(NC(=O)CSc2ccc3nnc(-c4cccnc4)n3n2)cc1 | 2.95%
29 | O=C(c1ccc(Br)s1)N1CCCC1 | -5.86%
30 | CCOC(=O)c1[nH]nc(-c2c(O)cc(C)cc2O)c1-c1csc(C)n1 | 11.3%
31 | Clc1ccc(Cn2ncc3c(NCc4cccnc4)ncnc32)cc1 | -51.2%
32 | Cc1cc(C)n(-c2cc(N3CCN(C(=O)c4ccccc4C)CC3)ccc2[N+](=O)[O-])n1 | -52.7%
33 | COc1ccc(-c2ccc(C#N)c(SCC(=O)OCc3ccccc3)n2)cc1OC | -2.31%
34 | O=C(c1cc(C2CC2)on1)N1CCCC(N2CCN(c3ccc(F)cc3)CC2)C1 (stereo not shown) | -63.7%
35 | CS(=O)(=O)c1ccc(C(=O)NCC2(N3CCCCC3)CCCCC2)cc1 | -11%
36 | O=C(Nc1ccc(Cl)cc1C(=O)N1CCCC1)c1cccc([N+](=O)[O-])c1 | -12%
37 | COc1ccc(CNC(=O)CN2C(=O)C3C4C=CC(C4)C3C2=O)cc1 (stereo not shown) | 19.2%
38 | COc1c(C)cc(C(=O)C2CCCN(S(=O)(=O)c3c(C)noc3C)C2)cc1C (stereo not shown) | -2.78%
39 | COc1ccccc1C(=O)NCCOc1ccc(C)c(C)c1 | 18.5%
40 | N=c1c(S(=O)(=O)c2ccccc2)cc2c(=O)n3ccccc3nc2n1Cc1ccco1 | -18.9%
41 | C[C@H]1CN(Cc2ccccc2)C(=O)[C@@H]1CC(=O)NCc1ccccc1 | 1.31%
42 | COc1ccc(N2CCN(C(=O)CSc3ccccc3)CC2)cc1 | 4.44%
43 | Cc1ccc(S(=O)(=O)CC(=O)N2CCCCCC2)cc1 | 13.6%
44 | CC(=O)Nc1ccc(S(=O)(=O)N(C)c2ccccc2)cc1 | 0.318%
45 | CC1CCN(c2ccc3nnc(CCC(=O)Nc4cc(F)ccc4F)n3n2)CC1 | -37.5%
46 | COc1ccccc1NC(=O)Cn1nc(-c2ccncc2)nc1SCC(=O)NC1CCCC1 | -20.2%
47 | Cl.OC(COC(c1ccc(Cl)cc1)c1ccc(Cl)cc1)CN1CCN(c2ccccn2)CC1 (stereo not shown) | -82.4%
48 | CN(CC(=O)Nc1ccccc1Cl)C(=O)C1CCN(C(=O)c2ccc(F)cc2)CC1 | -20.9%
49 | COc1ccc2ccccc2c1CN1CCN(Cc2ccccc2)CC1 | -2.66%
50 | O=C(NC(=S)Nc1ccc(CN2CCOCC2)cc1)c1cccc([N+](=O)[O-])c1 | 10.7%

Row | Compound | hERG current change (%, negative = inhibition) at 10uM
51 | Cc1ccc(C)c(CN2CCC(n3nccc3NC(=O)CCCc3ccccc3)CC2)c1 | -54.8%
52 | Cc1ccc(/C=C(\NC(=O)c2ccccc2)C(=O)NCC2CCCO2)o1 (stereo not shown) | -5.4%
53 | CN(C)CCNc1nc2c(c(=O)[nH]c(=O)n2C)n1CC(O)COc1ccc(Cl)cc1Cl (stereo not shown) | -55%
54 | CCCCNC(=S)Nc1ccc(Cl)cc1 | 3.01%
55 | O=C(Nc1cccc(Cl)c1)c1ccc(NCCCN2CCOCC2)c([N+](=O)[O-])c1 | -37.9%
56 | O=C(CCNS(=O)(=O)c1ccc2c(c1)CCC(=O)N2)NCc1ccc2c(c1)OCO2 | 0.608%
57 | O=C(N/N=C/c1cccnc1)c1cc2ccccc2cc1O | 5.26%
58 | CC(C)n1c(SCC(=O)N2CCN(C)CC2)nc2c1c(=O)n(C)c(=O)n2C | 2.15%
59 | Fc1ccccc1CNc1ccc(Cl)c(Cl)c1 | 9.9%
60 | CCOc1cccc(C2/C(=C(/O)c3ccc4c(c3)CC(C)O4)C(=O)C(=O)N2CCN2CCOCC2)c1 (stereo not shown) | 14.7%
61 | COc1cc(C(C)=O)ccc1OCC(O)CN1CCN(c2ccc(C)c(C)c2)CC1 (stereo not shown) | -39.6%
62 | COc1cccc(CNCCc2ccc(F)cc2)c1.O=C(O)C(=O)O | -9.82%
63 | CCOC(=O)/C(C)=N/NC(=O)c1cccc([N+](=O)[O-])c1 | 7.04%
64 | Cc1ccc(-c2nn3c(C)nnc3c3ccccc23)cc1S(=O)(=O)N1CCN(CCO)CC1 | -74.5%
65 | O=C(NCc1ccc(OC(F)(F)F)cc1)C1CC2Cn3c(nc4ccccc43)C2N1Cc1ccccc1 (stereo not shown) | -62.1%
66 | CC1CN(CCOc2ccc(Cl)c(Cl)c2)CC(C)O1.O=C(O)C(=O)O (stereo not shown) | -5.18%
67 | CN(C)CCCNc1c2c(nc3ccccc13)CCC2.Cl | -3.18%
68 | CCOC(=O)C1=C(C)NC(=S)NC1c1ccc(OCC(=O)N2CCCCCC2)c(OC)c1 (stereo not shown) | 14.2%
69 | Cc1cccn2c(=O)c(/C=C(\C#N)S(=O)(=O)c3ccccc3)c(N3CCCCC3)nc12 | 9.28%
70 | CC[C@@H](C)C(NC(=O)OC(C)(C)C)c1cn([C@@H](CCC(=O)OC(C)(C)C)C(=O)N2CCN(C(=O)OC(C)(C)C)CC2)nn1 (stereo partly shown) | -17.6%
71 | O=C(Cn1ncc(N2CCCC2)c(Br)c1=O)c1ccc(Cl)cc1 | -23.1%
72 | O=C(NCC(=O)N1CCC(Cc2ccccc2)CC1)c1ccc(Cl)cc1 | -23.3%
73 | O=C(O)c1ccc(NC(=O)C2(c3ccccc3)CCOCC2)cc1 | -5.57%
74 | O=C(CSCc1ccc(Br)cc1)N1CCOCC1 | 3.5%
75 | COc1ccc(N2CCN(C(=O)Cc3ccc(OC)c(OC)c3)CC2)cc1 | 6.38%

Row | Compound | hERG current change (%, negative = inhibition) at 10uM
76 | CC(=O)N1CCN(Cc2nc3cc(NC(=O)c4cccs4)ccc3n2C)CC1 | 13.8%
77 | O=C(Cn1cnc2ccccc2c1=O)Nc1nnc(SCc2ccc(Cl)cc2)s1 | 10.9%
78 | COc1ccc(CNC(=O)CCC(=O)N2CCN(C(C)=O)CC2)cc1 | 14.3%
79 | C/C(=N\NC(=O)c1cccc(F)c1)c1cccc(NC(=O)c2ccc(F)cc2)c1 | 13%
80 | O=C(OCC(=O)N1CCN(C(=O)c2ccco2)CC1)c1cn(-c2ccccc2)nc1-c1ccccc1 | -67%
81 | Cc1ccc(N(C(=O)Cn2nnc3ccccc32)C(C(=O)NCc2ccccc2)c2ccccn2)cc1 (stereo not shown) | -45.5%
82 | Cn1c(SCC(=O)c2ccccc2)nnc1C1COc2ccccc2O1 (stereo not shown) | -11.9%
83 | COc1ccc(C(=O)Nc2ccc(-n3nncc3C(C)(C)C)cc2)cc1 | -26.4%
84 | O=C(N/C(=C\c1ccco1)C(=O)N1CCCC1)c1ccccc1 | 1.23%
85 | COc1ccc(-c2csc3ncnc(N4CCN(c5ccccc5)CC4)c23)cc1 | 12.3%
86 | CCOc1ccc(CCNC(=O)c2cccc(C#N)c2)cc1OCC | -6.55%
87 | N#Cc1ccccc1Oc1ccccc1C=O | -16.8%
88 | CCOC(=O)C(O)(CCC(O)(C(=O)OCC)C(=O)OCC)C(=O)OCC | 5.85%
89 | Cc1ccc(-c2nc(C3CCCN(S(=O)(=O)c4ccc(C)cc4)C3)no2)cc1 (stereo not shown) | 12.2%
90 | O=C(Nc1ccccc1N1CCCC1)c1cccc(F)c1 | 6.24%
91 | CCN(CC)S(=O)(=O)c1ccc(-c2nnc(SCc3nnc(-c4ccccc4)o3)o2)cc1 | 7.63%
92 | CN1CCC(OC(=O)c2cccc(F)c2)CC1.Cl | -0.186%
93 | NS(=O)(=O)c1ccc(CCNc2nc(CN3CCCCC3)nc3sc4c(c23)CCC4)cc1 | -72.9%
94 | Cc1cc(C)n2nc(SCC(=O)c3cc(C)n(-c4cc(C)on4)c3C)nc2n1 | -67.5%
95 | COc1ccc(CCNC(=O)CCn2c(=O)c3ccccc3n(CC(=O)NCC3CCCO3)c2=O)cc1OC (stereo not shown) | 8.86%
96 | COc1ccc2sc(N(CCCN(C)C)C(=O)c3ccc(S(=O)(=O)N4CCCC4)cc3)nc2c1.Cl | -43.9%
97 | CCCCC(=O)C1CCN(Cc2ccccc2)CC1 | -34.5%
